In PubChem BioAssay AID1159580 (chemical genetic matrix, 2015):
“And” between values parts separate entries of the source, which are not always exact repeats. Identical values can stand only once. Among all 5,500 compounds or so, about 2,000 (36%) were called active. Not shown: some 18% with an inconclusive outcome. No stated cut-off is given here; in the data, active means normalized growth mostly below about 0.91 (no sharp cut-off); inconclusive means no clear call, values can overlap the other calls; inactive means mostly above about 0.92. The list shows a part of the results.

Assay: chemical genetic growth profiling, strain panel (AID 1159580);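 further: tested at 20 µM; growth read once vehicle control cultures reached saturation at 30 °C; 1 = growth at the plate median or of vehicle wells; lower values mean less growth of the strain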
Conditions: S. cerevisiae deletion strains, growth OD

Measured: normalized growth

CN[C@@H]1C(OC2[C@H](O[C@H]3[C@H](O)[C@@H](O)[C@H](N=C(N)N)[C@@H](O)[C@@H]3N=C(N)N)OC(C)[C@]2(O)CO)OC(CO)C(O)C1O (some centres not stated)
inactive: locus YAL021C, strain ccr4, hits give low values 1.02 | locus YAL026C, strain drs2, hits give low values 1.02 | locus YAL030W, strain snc1, hits give low values 0.997 | locus YBL061C, strain skt5, hits give low values 0.996 | locus YBR009C, strain hhf1, hits give low values 1.01 | locus YBR021W, strain FUR4, hits give low values 0.988 | locus YBR023C, strain chs3, hits give low values 1.01 | locus YBR171W, strain sec66, hits give low values 0.996 | locus YBR229C, strain ROT2, hits give low values 0.993 | locus YBR231C, strain swc5, hits give low values 1.01 | locus YBR279W, strain paf1, hits give low values 1.01 | locus YCL011C, strain gbp2, hits give low values 1.05 | locus YCL016C, strain dcc1, hits give low values 1.02 | locus YCL029C, strain bik1, hits give low values 0.978 | locus YCL069W, strain vba3, hits give low values 1.03 | locus YCR088W, strain abp1, hits give low values 0.994 | locus YDL005C, strain med2, hits give low values 0.998 | locus YDL035C, strain GPR1, hits give low values 1.03 | locus YDL040C, strain nat1, hits give low values 0.999 | locus YDL074C, strain BRE1, hits give low values 0.989 | locus YDL101C, strain DUN1, hits give low values 0.979 | locus YDL185W, strain tfp1, hits give low values 0.984 | locus YDL192W, strain arf1, hits give low values 0.989 | locus YDR001C, strain nth1, hits give low values 1.02 | locus YDR069C, strain doa4, hits give low values 1 | locus YDR101C, strain arx1, hits give low values 0.992 | locus YDR137W, strain rgp1, hits give low values 0.998 | locus YDR159W, strain sac3, hits give low values 0.982 | locus YDR162C, strain NBP2, hits give low values 1.01 | locus YDR195W, strain ref2 0.942 | locus YDR297W, strain sur2, hits give low values 1 | locus YDR318W, strain mcm21, hits give low values 0.98 | locus YDR334W, strain swr1, hits give low values 1.02 | locus YDR335W, strain msn5, hits give low values 1.01 | locus YDR388W, hits give low values 0.975 | locus YDR392W, strain spt3, hits give low values 1.02 | locus YDR502C, strain sam2, hits give low values 0.985 | locus YEL003W, strain gim4, hits give low values 1 | locus YEL037C, strain rad23, hits give low values 1.01 | locus YEL061C, strain CIN8 (second series), hits give low values 1.01 | locus YEL061C, strain CIN8, hits give low values 0.995 | locus YER015W, strain faa2, hits give low values 1.01 | locus YER016W, strain bim1, hits give low values 1 | locus YER110C, hits give low values 0.97 | locus YER111C, strain swi4, hits give low values 1.01 | locus YER155C, strain BEM2 (second series), hits give low values 0.994 | locus YER155C, strain BEM2, hits give low values 0.987 | locus YER167W, strain BCK2, hits give low values 0.99 | locus YFR010W, strain ubp6, hits give low values 0.993 | locus YGL078C, strain dbp3, hits give low values 0.97 | locus YGL086W, strain mad1, hits give low values 1 | locus YGL167C, strain pmr1, hits give low values 0.996 | locus YGL173C, strain kem1, hits give low values 1.02 | locus YGL227W, strain vid30, hits give low values 0.993 | locus YGL240W, strain doc1, hits give low values 1.01 | locus YGL248W, strain PDE1, hits give low values 0.975 | locus YGL253W, strain hxk2, hits give low values 1.02 | locus YGR135W, strain pre9, hits give low values 0.956 | locus YGR229C, strain SMI1, hits give low values 1.02 | locus YGR252W, strain gcn5, hits give low values 0.943 | locus YHR013C, strain ard1, hits give low values 1.03 | locus YHR027C, strain rpn1, hits give low values 1.01 | locus YHR030C, strain SLT2, hits give low values 0.993 and 1.03 | locus YHR079C, strain IRE1 (second series), hits give low values 0.98 | locus YHR079C, strain IRE1, hits give low values 1.03 | locus YHR094C, strain hxt1, hits give low values 0.972 | locus YHR129C, strain ARP1, hits give low values 0.998 | locus YHR142W, strain chs7, hits give low values 1.02 | locus YHR200W, strain rpn10, hits give low values 0.981 | locus YIL066C, strain RNR3, hits give low values 0.992 | locus YIL073C, strain SPO22, hits give low values 0.958 | locus YIL125W, strain kgd1, hits give low values 0.981 | locus YIR030C, strain dcg1, hits give low values 0.975 | locus YJL092W, strain hpr5, hits give low values 0.999 | locus YJL095W, strain BCK1 (second series), hits give low values 1 | locus YJL095W, strain BCK1, hits give low values 0.975 and 1.05 | locus YJL115W, strain asf1, hits give low values 1 | locus YJL129C, strain trk1, hits give low values 0.981 | locus YJL134W, strain LCB3, hits give low values 0.99 | locus YJL154C, strain vps35, hits give low values 1.01 | locus YJL164C, strain tpk1, hits give low values 1.02 | locus YJL166W, strain qcr8, hits give low values 1.02 | locus YJL168C, strain set2, hits give low values 0.973 | locus YJL187C, strain SWE1 (second series), hits give low values 0.981 | locus YJR043C, strain POL32, hits give low values 1.04 | locus YJR066W, strain TOR1, hits give low values 0.975 | locus YJR075W, strain HOC1, hits give low values 0.985
